In the supplement of paper PMC13380429:

Key:
[1] = tested on: Vero E6 infected with SARS-CoV-2; assay: morphology score (similarity to uninfected cells); higher = more like uninfected cells; conditions: 24 h
[2] = tested on: Vero E6 infected with SARS-CoV-2; assay: SARS-CoV-2 infection rate relative to infected DMSO; higher = more infection, active = 60 or less; conditions: 24 h

COC(=O)C[C@](O)(CCC(C)(C)O)C(=O)O[C@@H]1C(OC)=C[C@]23CCCN2CCc2cc4c(cc2[C@H]13)OCO4 [harringtonine] (10 µM)
morphology score [1]: 0.555
SARS-CoV-2 infection rate [2]: 49% (active)

c1ccc2sc(SN3CCOCC3)nc2c1 [N-oxydiethylenebenzothiazole-2-sulfenamide] (10 µM)
morphology score [1]: -0.00631
SARS-CoV-2 infection rate [2]: 104% (inactive)

FC(F)(F)Oc1ccc2nc(-c3ccc(OCCOCCOc4ccc(-c5nc6ccc(OC(F)(F)F)cc6[nH]5)nc4)cn3)[nH]c2c1 (10 µM)
morphology score [1]: -0.247
SARS-CoV-2 infection rate [2]: 116% (inactive)

Clc1cccc(C(c2ccc3[nH]cnc3c2)n2ccnc2)c1 (stereo not drawn) [liarozole] (10 µM)
morphology score [1]: 0.138
SARS-CoV-2 infection rate [2]: 98% (inactive)

CC(C)(C)C(=O)C(Oc1ccc(Cl)cc1)n1ccnc1 (stereo not drawn) [climbazole] (10 µM)
morphology score [1]: 0.217
SARS-CoV-2 infection rate [2]: 91.5% (inactive)

CC/C(=C(\c1ccccc1)c1ccc(OCCN(C)C)cc1)c1ccccc1 [tamoxifen] (0.833333 µM)
morphology score [1]: 0.135
SARS-CoV-2 infection rate [2]: 95.5% (inactive)

CCCCCCCCCCCC[N+](C)(C)CCOc1ccccc1 [domiphen] (10 µM)
morphology score [1]: 0.0254
SARS-CoV-2 infection rate [2]: 87% (inactive)

CN1[C@H]2C[C@H](OC(=O)[C@H](CO)c3ccccc3)C[C@@H]1[C@@H](O)C2 [anisodamine] (10 µM)
morphology score [1]: -0.00951
SARS-CoV-2 infection rate [2]: 116% (inactive)

CC(C)c1cc(C(=O)N2Cc3ccc(CN4CCN(C)CC4)cc3C2)c(O)cc1O (10 µM)
morphology score [1]: 0.185
SARS-CoV-2 infection rate [2]: 118% (inactive)

Cn1nnc2c(C(N)=O)ncn2c1=O [temozolomide] (10 µM)
morphology score [1]: -0.0949
SARS-CoV-2 infection rate [2]: 114% (inactive)

CC(C)(C)C1CCc2c(sc(NC(=O)c3ccco3)c2C(=O)O)C1 (stereo not drawn) (0.833333 µM)
morphology score [1]: 0.0992
SARS-CoV-2 infection rate [2]: 106% (inactive)

CC(C)n1nc(C#Cc2ccccc2)c2c(N)ncnc21 (10 µM)
morphology score [1]: 0.471
SARS-CoV-2 infection rate [2]: 69.5% (inactive)

CCOC(=O)c1ccc(OCCC2CCN(c3ccc(C)nn3)CC2)cc1 [pirodavir] (10 µM)
morphology score [1]: 0.0282
SARS-CoV-2 infection rate [2]: 104% (inactive)

COc1nccc(-c2c(-c3ccc(F)cc3)ncn2[C@H]2CC[C@H](O)CC2)n1 (10 µM)
morphology score [1]: 0.396
SARS-CoV-2 infection rate [2]: 85% (inactive)

CN1Cc2ccccc2[C@@H]2c3cccc4[nH]cc(c34)C[C@H]21 (10 µM)
morphology score [1]: 0.609
SARS-CoV-2 infection rate [2]: 95.5% (inactive)

CC(=O)Oc1ccccc1C(=O)Oc1ccccc1C(=O)O [acetylsalicylsalicylic-acid] (10 µM)
morphology score [1]: 0.0259
SARS-CoV-2 infection rate [2]: 103% (inactive)

C=CC(=O)c1ccc2ccccc2c1 [JAK3-inhibitor-V] (10 µM)
morphology score [1]: 0.0151
SARS-CoV-2 infection rate [2]: 102% (inactive)

O=C(/C=C/C=C/c1ccc2c(c1)OCO2)N1CCCCC1 [piperine] (10 µM)
morphology score [1]: 0.0346
SARS-CoV-2 infection rate [2]: 97.5% (inactive)

CC(=O)C(=Cc1cc(O)c(O)c([N+](=O)[O-])c1)C(C)=O [nitecapone] (10 µM)
morphology score [1]: 0.103
SARS-CoV-2 infection rate [2]: 102% (inactive)

CCCSc1ccc2[nH]c(NC(=O)OC)nc2c1 [albendazole] (0.833333 µM)
morphology score [1]: 0.0557
SARS-CoV-2 infection rate [2]: 98% (inactive)

CN(C)CCN(C)CCc1ccc(Cl)c(Cl)c1 (10 µM)
morphology score [1]: 0.208
SARS-CoV-2 infection rate [2]: 82.5% (inactive)

NC(=O)Nc1sc(-c2ccc(F)cc2)cc1C(N)=O (0.833333 µM)
morphology score [1]: 0.0683
SARS-CoV-2 infection rate [2]: 95.5% (inactive)

CC(=O)OC[C@H](N)C(=O)O [O-acetyl-L-serine] (10 µM)
morphology score [1]: 0.0719
SARS-CoV-2 infection rate [2]: 88% (inactive)

CC(C)Oc1ccc2c(=O)c3cc(C(=O)O)ccc3oc2c1 (10 µM)
morphology score [1]: 0.0971
SARS-CoV-2 infection rate [2]: 100% (inactive)

Cc1ccc(F)cc1C(=O)Nc1ccc(C(=O)N2Cc3cccn3Cc3ccccc32)c(Cl)c1 [lixivaptan] (10 µM)
morphology score [1]: 0.0414
SARS-CoV-2 infection rate [2]: 111% (inactive)

Cn1c(=O)n(-c2ccc(C(C)(C)C#N)cc2)c2c3cc(-c4cnc5ccccc5c4)ccc3ncc21 (10 µM)
morphology score [1]: 0.0712
SARS-CoV-2 infection rate [2]: 98% (inactive)

CNc1nc(-c2ccc3c(N)n[nH]c3c2)cc(N2C[C@@H](C(=O)NC3CCCCC3)CC[C@H]2C)n1 (0.833333 µM)
morphology score [1]: 0.0384
SARS-CoV-2 infection rate [2]: 106% (inactive)

CC1(C)C(/C=C/C=C/C=C/C=C2\N(CCCCS(=O)(=O)O)c3ccc4ccccc4c3C2(C)C)=[N+](CCCCS(=O)(=O)[O-])c2ccc3ccccc3c21 [indocyanine-green] (10 µM)
morphology score [1]: 0.0305
SARS-CoV-2 infection rate [2]: 109% (inactive)

COc1cc(C[C@H](C)[C@H](C)Cc2ccc3c(c2)OCO3)ccc1O [macelignan] (10 µM)
morphology score [1]: 0.185
SARS-CoV-2 infection rate [2]: 102% (inactive)
